# Screening data as filed in PubChem BioAssay.
# Sampled rows, rich in hits. Any-hit rate of the full collection: about 12%.
# BAZ2B block = blocks human BAZ2B | Q9UIF8 | AlphaScreen BAZ2B-H3K14Ac peptide displacement | Potency, µM (highest dose often 114 µM), for the others: at the highest dose activity change, negative = inhibition, most hits filed as inhibitors | 360,000 compounds, 4.4% hits | AID 504333; also: % is scaled to controls: 0 for no effect and ±100 for the full control effect; nearly all actives have a fitted effect of over 60% in size
#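 BAZ2B 50 nM plus b-H3(5-23)K14Ac 50 nM, PBS pH 7.4/0.01% Tween-20, 30 min RT; compound added (max 110 uM), 30 min RT; streptavidin donor/Ni-chelate acceptor beads 10 ug/mL final, 20 min dark; AlphaScreen read.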
# HP1b chromo inh = inhibitors of HP1-beta chromodomain binding to methylated histone tails; AlphaScreen HP1-beta / biotin-H3K9me3 peptide binding; P83916; Potency, µM (series often up to 114 µM), inactives show at the top dose activity change, negative = inhibition, hits mostly inhibitors; 390,000 compounds, 0.56% hits; also: nearly all actives have a fitted effect of over 70% in size
# Target sequence (P83916 whole entry, looked up): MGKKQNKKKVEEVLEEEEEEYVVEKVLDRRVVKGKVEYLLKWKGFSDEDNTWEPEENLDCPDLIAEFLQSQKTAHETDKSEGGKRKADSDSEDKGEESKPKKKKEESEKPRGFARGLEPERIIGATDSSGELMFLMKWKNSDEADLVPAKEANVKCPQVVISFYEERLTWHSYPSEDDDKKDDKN
#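 Compound inhibition of the preformed complex between 50 nM HP1-beta and 50 nM biotinylated H3K9me3 peptide was read by AlphaScreen. Buffer was PBS pH 7.4 with 0.01% Tween-20. Incubations ran 30 min at room temperature, with 10 ug/mL donor/acceptor beads.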
# L3MBTL1 block = blocks human L3MBTL1 | AlphaScreen L3MBTL1–H3K9me1 peptide binding | 230,000 compounds, 0.66% hits | Potency, µM (titrated, usually from 57.1 µM), without a hit: at the highest dose activity, negative = inhibition, hits mostly inhibitors; also: % is scaled to controls: 0 for no effect and ±100 for the full control effect; nearly all actives have a fitted effect of over 60% in size
#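 First, the protein-peptide complex forms for 30 min at room temperature (L3MBTL1 50 nM, biotinylated H3K9me1 peptide 75 nM). Next, compounds are pin-transferred and incubated 30 min. Finally, AlphaScreen beads are added and read after 30 min.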
# G9a block = inhibitors of human histone lysine methyltransferase G9a | G9a H3K9 monomethylation, AlphaScreen, 2 h | Potency, µM (series often up to 102 µM), for the others: at the highest dose activity, negative = inhibition, usual class: inhibitors | 350,000 compounds, 8.8% hits; also: % is scaled to controls: 0 for no effect and ±100 for the full control effect; nearly all actives have a fitted effect of over 75% in size
# Target sequence (Q96KQ7 913-1193 limits assumed): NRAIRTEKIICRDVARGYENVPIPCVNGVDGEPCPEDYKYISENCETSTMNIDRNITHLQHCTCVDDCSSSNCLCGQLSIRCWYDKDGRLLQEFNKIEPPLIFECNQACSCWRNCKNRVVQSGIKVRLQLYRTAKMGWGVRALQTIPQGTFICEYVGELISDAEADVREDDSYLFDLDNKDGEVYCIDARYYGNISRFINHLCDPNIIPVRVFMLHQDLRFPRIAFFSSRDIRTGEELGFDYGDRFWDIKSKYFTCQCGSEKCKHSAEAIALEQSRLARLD
#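 Methyltransferase reactions run at room temperature for 2 h (20 nM enzyme, 500 nM biotin-H3K9 peptide, 20 uM SAM) after a 15 min compound preincubation; product detected by AlphaScreen beads and anti-H3K9me1 antibody.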
# Sfp PPTase inh = inhibitors of Bacillus subtilis Sfp phosphopantetheinyl transferase | Potency, µM, inactives show largest response in the series, negative = inhibition, most hits filed as inhibitors | 310,000 compounds, 3.5% hits | Q9F4F7 | Biochemical Sfp PPTase activity, qHTS;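 also: the enzyme is Sfp with the accession as filed and its product quenches rhodamine fluorescence; 0% = enzyme reaction without inhibitor and -100% = no enzyme wells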
#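 Sfp 15 nM + cpd, 15 min RT; start w/ rhodamine-CoA 5 uM, BHQ-2-YbbR 12.5 uM (final); 50 mM Hepes pH 7.6, 10 mM MgCl2, 0.01% NP-40, 0.01% BSA; read 525/598 nm at 0 and 30 min.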
# JMJD2A Tudor inh = inhibitors of human JMJD2A Tudor domain | 390,000 compounds, 4.4% hits | AlphaScreen JMJD2A-Tudor / H3K4me3 peptide binding | O75164 | AID 504339 | Potency, µM (series often up to 114 µM), for inactives: at the top dose activity change, negative = inhibition, hits mostly inhibitors; also: % is scaled to controls: 0 for no effect and ±100 for the full control effect; nearly all actives have a fitted effect of over 50% in size
# Starred values were filed as active, the others as inactive; ? = inconclusive; . = not tested or not shown; [ ] = remark or other dose. Calls follow the shape of the dose curve; as a rule, active = well fitted curve in the direction sought with a large enough effect; inconclusive = small, poorly fitted or top-dose-only effect, or another doubt; inactive = no such curve, though single readings can be large; an effect the other way counts as inactive or inconclusive. Potency is read from the fitted curve at half-maximal effect.
SMILES,BAZ2B block,HP1b chromo inh,L3MBTL1 block,G9a block,Sfp PPTase inh,JMJD2A Tudor inh
CCC(C)n1c(SCc2ccc(C(C)(C)C)cc2)nc2ccsc2c1=O (stereo not given),11%,43%,.,24%[59 µM],.,10%
O=C1/C(=C\c2cccc([N+](=O)[O-])c2O)SC(=S)N1Cc1ccccc1,2µM*,?,.,2µM*,?,8.9µM*
O=C(Nc1ccc(CN2CCOCC2)cc1)c1ccc(Cl)cc1Cl,3%,47%,3%,17%[59 µM],19%,-3%
COc1ccc(CCNC(=O)C(C)n2c(=O)cc(C(F)(F)F)c3c(C)nn(C)c32)cc1OC (stereo not given),-3%,11%,.,3%[59 µM],.,-17%
Cc1ccc(NS(=O)(=O)c2ccc(N3C(=O)CCC3=O)cc2)cc1,0%,29%,.,50µM*,-4%,30%
O=C(CSCc1ccc(F)cc1)N1CCc2c([nH]c3ccccc23)C1c1ccc(Cl)cc1 (stereo not given),-22%,7%[57 µM],.,-29%[59 µM],.,-32%
CC(C)Nc1nc(NC(C)C)nc(Nn2cnnc2)n1,-15%,-20%,-6%,3%,22%,-14%
COC(=O)Sc1nc(N2CCOCC2)c2c(c1C#N)CC(C)(C)OC2,10%,63%,-6%,7.9µM*,?,?
Cc1noc(NS(=O)(=O)c2ccc(NC(=O)c3cccc(S(=O)(=O)N(C)c4ccccc4)c3)cc2)c1C,.,16%,.,.,.,-30%
O=C(NCCc1ccccc1)c1ccc(-c2ccccc2C(F)(F)F)o1,-4%,37%,14%,50µM*,-30%,25%
Cc1oc2ncn(CC(C)C)c(=O)c2c1C(=O)NCCc1ccc(Cl)cc1,9%[57.1 µM],47%,.,5%[59 µM],.,-1%
Cc1ccc(C2N3CC4([N+](=O)[O-])CN2CC([N+](=O)[O-])(C3)C4(C)C)cc1 (stereo not given),4%,35%,-4%,0%[59 µM],0%,-9%
Cc1ccc(-n2cc(CNCC3CC(=O)N(C4CC4)C3)c(-c3cccc(C)c3)n2)cc1 (stereo not given),-6%,25%,27%,.,-11%,-11%
S=C(Nc1ccccc1Cl)Nc1ccc(Cl)cc1Cl,-3%,14%,-2%,-7%[59 µM],8%,-8%
O=C(c1cccs1)n1cc(C(=S)N2CCOCC2)c2ccccc21,?,2%,.,28µM*,15%,?
CCCCCOC(=O)CSc1nc2c(c(=O)[nH]c(=O)n2C)n1CCc1ccccc1,-6%,-15%,9%,13µM*,-14%,8%
c1ccc2oc(SCc3cn4ccsc4n3)nc2c1,-12%,2%,1%,?,50µM*,?
CC(=O)Nc1ccc(-n2nnnc2SCC(=O)NC2CCCC2)cc1,-2%,2%,.,-6%,3%,-9%
CCOC(=O)c1ccc(NC(=O)C2Cc3ccccc3CN2S(=O)(=O)c2ccc(Cl)cc2)cc1 (stereo not given),2%,39%,.,8%[59 µM],.,0%
O=C(O)CCc1nn2c3ccccc3n(CCO)c2nc1=O,-8%,22%,3%,?,15%,-14%
COc1ccc(NS(=O)(=O)c2cc(NC(=O)c3ccccn3)ccc2OC)cc1Br,.,29%,-5%,.,.,-19%
CC1CCN(CCCC(=O)c2ccc(F)cc2)CC1,.,.,.,-41%[12.7 µM],4%,.
COc1ccc2c(c1)nc(SCC(=O)c1cccs1)n2C,-18%[57.1 µM],2%,5%,45µM*,89µM*,79µM*
Cc1ccc(/C=C/C2=C[C@]3(C)C[C@]2(C)[C@H](c2ccc(C)cc2)CC3=O)cc1,.,.,.,.,5%,.
Cc1ccc2c(c1)N(C(=O)N1CCC(C(=O)NCc3ccccc3C)CC1)CC(C)O2 (stereo not given),1%,45%,.,-3%[59 µM],.,0%
SMILES,BAZ2B block,HP1b chromo inh,L3MBTL1 block,G9a block,Sfp PPTase inh,JMJD2A Tudor inh
COc1ccc(-c2nc3nc(C)cc(=O)n3[nH]2)cc1,8%,13%,.,14%,12%,-8%
Cc1ccc(C)c(CN2C(=O)CSc3ccc(C(=O)NCc4ccc(F)cc4)cc32)c1,1%,25%,.,9%[59 µM],.,4%
CCCCn1c(=O)nc2n(-c3ccc(Br)cc3)c3ccccc3cc-2c1=O,2%,4%,.,8%[59 µM],.,2%
O=C1N/C(=N\c2ccccn2)SC1Cc1ccc(Cl)cc1 (stereo not given),-18%,1%,5%,?,23%,25µM*
COCCn1c(=S)[nH]c2ccccc21,-37%,42%,.,40µM*,-6%,-11%[57.1 µM]
CCc1ccc(C2=NNC(=Nc3cccc(S(=O)(=O)N(C)C)c3)SC2)cc1,-36%,4%,-14%,1%[59 µM],71µM*,-22%
CCOC(=O)c1sc2ncn(CC(=O)Nc3ccc(C)cc3C)c(=O)c2c1C,2%,30%,.,5%[59 µM],.,1%
Brc1ccc(/C=N/Nc2nc3ccccc3o2)cc1,-27%,44%,.,28µM*,-2%,-14%
Cc1[nH]n(-c2ccccc2)c(=O)c1C(c1ccc(C(=O)O)cc1)c1c(C)[nH]n(-c2ccccc2)c1=O,-17%,-1%,?,-25%[59 µM],-1%,-29%
CN(C)C(=S)Nc1nc2ccccc2s1,-37%,?,?,-10%[0.501 µM],14µM*,3.5µM*
COC(=O)c1cnn(-c2ccc(C(=O)Nc3cc(OC)c(OC)c(OC)c3)cc2)c1N,-10%,22%,.,1%[59 µM],.,-10%
Cc1cc2n(n1)C(c1ccc(N(C)C)cc1)Nc1ccccc1-2 (stereo not given),33%,-45%,34%,29%[59 µM],16%,45µM*
Cc1ccc(CN2CCCn3nc(C(=O)NCCC(C)C)cc3C2=O)cc1,-9%,22%,.,15%[59 µM],.,-30%
CCOc1ccc(-n2nnnc2SCC(=O)NNC(=O)c2ccco2)cc1,0%,-7%,12%,.,-8%,22µM*
C#CCOCCOCCOCCNc1nc(N2CCN(C(=O)[C@H](CCC(=O)O)n3cc(C(N)CC(C)C)nn3)CC2)nc(N2CCN(C(=O)[C@H](Cc3cc4ccccc4[nH]3)n3cc(C(N)[C@H](C)CC)nn3)CC2)n1 (stereo not given in full),50µM*,16%,-23%,?,3%,56µM*
Cn1nccc1C(=O)N1CCCC(N2CCN(c3cccc(C(F)(F)F)c3)CC2)C1 (stereo not given),-13%,.,.,?,19%,.
CCCCN(C)C(=O)c1ccc2c(c1)S(=O)(=O)c1ccccc1C2=O,-14%,38%,.,66%,6%,-14%
OC[C@H]1O[C@@H](OC[C@H]2O[C@@H](O)[C@H](O)[C@@H](O)[C@@H]2O)[C@H](O)[C@@H](O)[C@@H]1O,.,.,.,.,7%,.
CC(C)c1cnc2c(c1SCc1cccc(C(F)(F)F)c1)c(=O)n(C)c(=O)n2C,?,30%[57 µM],.,10%[59 µM],.,-10%
CCN(CC)C(=O)c1sc2nc(-c3cccs3)cc(-c3ccc(Cl)cc3)c2c1N,30%[57.1 µM],175%,-4%,0%,79µM*,47%
CN(C(=S)Nc1ccc(SC(F)F)cc1)c1ccc(O)cc1,?,71µM*,-18%,1.4µM*,32µM*,?
COCCNc1ncnc2ccc(-c3ccccc3C(F)(F)F)cc12,.,.,.,3%[0.501 µM],56µM*,.
O=C(O)c1cccnc1C(=O)N1CCc2c([nH]c3ccccc23)C1C(F)(F)F (stereo not given),-38%,3%,-4%,56µM*,-17%,?
NS(=O)(=O)c1ccc(CNC(=O)c2ccccn2)cc1,79µM*,56%,-18%,5%[59 µM],-13%,4%[11.4 µM]
